# Measurements reported in PubChem BioAssay (Tox21).
# A number with no mark means an inactive call. Results filed as inconclusive are left out. Where a call stands in place of a potency, no number is given. Active and inactive are the calls of the source. Unless noted, calls follow the shape of the full dose curve.
# What was measured:
# [1] = Nuclear factor erythroid 2-related factor 2/antioxidant responsive element (Nrf2/ARE) small molecule agonists: qHTS cell viability counter screen in human keratinocytes (AID 1919968; active = well fitted curve in the direction sought with a large enough effect in the repeat runs; an effect the other way counts as inactive or inconclusive; also: nearly all actives have a fitted effect of over 55% in size)
# Outline: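 CellTiter-Fluor fluorescence, read 1 h after reagent, gave viability in the same wells as the ARE-luciferase assay. KeratinoSens cells (1,500/well) had 23 h compound exposure at 37 C/5% CO2 following 5 h plating.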
# [2] = Nuclear factor erythroid 2-related factor 2/antioxidant responsive element (Nrf2/ARE) small molecule agonists: luciferase reporter gene qHTS assay in human keratinocytes (AID 1919969); also: nearly all actives have a fitted effect of over 35% in size; also: potency is read from the fitted curve at half-maximal effect
# [3] = biological target: KiSS-1 receptor (Homo sapiens) (UniProt Q969F8); assay: Human kisspeptin (KISS1R) small molecule agonists, calcium flux assay in KISS1R-HEK293 cells (AID 1920064; active = well fitted curve in the direction sought with a large enough effect in the repeat runs; an effect the other way counts as inactive or inconclusive)
# Sequence of KiSS-1 receptor (Homo sapiens) (Q969F8 whole entry, looked up): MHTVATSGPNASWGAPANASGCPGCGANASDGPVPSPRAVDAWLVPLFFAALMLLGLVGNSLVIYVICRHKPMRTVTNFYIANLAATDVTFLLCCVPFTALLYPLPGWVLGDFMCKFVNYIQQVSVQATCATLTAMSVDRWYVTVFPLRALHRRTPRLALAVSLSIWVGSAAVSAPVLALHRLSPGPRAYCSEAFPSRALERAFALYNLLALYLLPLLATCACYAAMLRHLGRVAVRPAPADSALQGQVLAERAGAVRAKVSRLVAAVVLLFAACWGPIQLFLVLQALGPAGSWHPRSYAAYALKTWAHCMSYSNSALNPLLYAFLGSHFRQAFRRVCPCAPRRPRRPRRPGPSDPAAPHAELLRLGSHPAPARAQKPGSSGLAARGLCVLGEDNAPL
# Outline: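 Agonist mode: intracellular calcium rise tracked at 1 s intervals over 3 min (480/540 nm) immediately after compound addition to dye-loaded KISS1R-HEK293 stable cells. Each compound tested at 15 concentrations in triplicate.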
# [4] = G protein-coupled receptor (GPCR) small molecule agonists, calcium flux assay: HEK293 wild type cell line counter screen (AID 1920065)
# Outline: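 Calcium flux counter screen: compound added in agonist mode at 15 concentrations in triplicate to dye-loaded parental HEK293 cells. Fluorescence (480/540) read kinetically for 3 min; ATP served as positive control.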
# [5] = p53 small molecule agonists, cell-based qHTS assay with human liver microsomes (AID 1963577)
# Outline: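 Compounds act here after metabolic activation: human liver microsomes and NADPH, both at 0.5 mg/mL final, were co-added to p53RE-bla cells. Incubation ran 16 h at 37 C, followed by LiveBLAzer detection.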
# [6] = p53 small molecule agonists, cell-based qHTS assay with rat liver microsomes (AID 1963578)
# Outline: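 Read-out is beta-lactamase reporter fluorescence (LiveBLAzer, 2 h, room temperature, dark) in p53RE-bla cells treated 16 h at 37 C with compound, rat liver microsomes and NADPH, both 0.5 mg/mL final.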
# [7] = p53 small molecule agonists, cell-based qHTS assay with human liver microsomes: qHTS cell viability counter screen (AID 1963579); also: nearly all actives have a fitted effect of over 45% in size; also: potency is read from the fitted curve at half-maximal effect
# Outline: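 Cells carrying the p53 response-element beta-lactamase reporter are treated for 16 h at 37 C with test compounds in the presence of human liver microsomes and NADPH (both 0.5 mg/mL final); ATP-based CellTiter-Glo luminescence then reports viability.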
# [8] = p53 small molecule agonists, cell-based qHTS assay with rat liver microsomes: qHTS cell viability counter screen (AID 1963580); also: nearly all actives have a fitted effect of over 45% in size
# Outline: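 Cytotoxicity counter screen: intracellular ATP read by CellTiter-Glo luminescence in the p53 reporter wells. HCT-116 p53RE-bla cells were treated for 16 h at 37 C alongside rat liver microsomes and NADPH, each 0.5 mg/mL final.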
# [9] = p53 small molecule agonists, cell-based qHTS assay: qHTS cell viability counter screen (AID 1963581); also: nearly all actives have a fitted effect of over 45% in size
# Outline: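 Counter screen read by CellTiter-Glo luminescence (ATP content, 30 min at room temperature), run in the same wells as the beta-lactamase reporter read. HCT-116 p53RE-bla cells saw compounds for 16 h at 37 C.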
# [10] = p53 small molecule agonists, cell-based qHTS assay (AID 1963582; active = well fitted activation curve with a large enough effect in the signal ratio in the repeat runs, not every such curve was filed as active; the % refers to the signal ratio)
# Outline: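 Read-out is beta-lactamase FRET fluorescence after 2 h at room temperature with LiveBLAzer B/G substrate. p53 response element-bla cells were treated 16 h at 37 C with compounds in DMSO, added 5 h after seeding.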
# [11] = biological target: Muscarinic acetylcholine receptor M1 (Homo sapiens) (UniProt P11229); assay: Cholinergic receptor muscarinic 1 (CHRM1) small molecule antagonists, cell-based qHTS assay (AID 1963588); also: nearly all actives have a fitted effect of over 40% in size
# Sequence of Muscarinic acetylcholine receptor M1 (Homo sapiens) (P11229 whole entry, looked up): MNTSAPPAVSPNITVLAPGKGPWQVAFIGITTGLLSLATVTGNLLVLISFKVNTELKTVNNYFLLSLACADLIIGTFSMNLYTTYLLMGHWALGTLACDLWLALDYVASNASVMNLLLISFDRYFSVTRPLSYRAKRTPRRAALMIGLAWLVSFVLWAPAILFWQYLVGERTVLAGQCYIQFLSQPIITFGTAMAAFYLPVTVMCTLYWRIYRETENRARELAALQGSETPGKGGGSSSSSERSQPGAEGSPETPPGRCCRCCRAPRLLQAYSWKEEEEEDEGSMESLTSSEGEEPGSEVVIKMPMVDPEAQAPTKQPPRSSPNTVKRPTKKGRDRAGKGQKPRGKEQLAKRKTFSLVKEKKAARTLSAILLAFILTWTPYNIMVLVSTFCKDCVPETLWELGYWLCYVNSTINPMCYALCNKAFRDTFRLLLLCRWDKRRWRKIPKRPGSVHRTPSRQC
# Outline: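 Compounds were tested at 15 concentrations in three independent runs. Dye-loaded CHRM1-CHO cells were exposed 5 min at room temperature before stimulation by acetylcholine added at 50nM. Intracellular calcium was read kinetically on FDSS for 3 min.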
# [12] = biological target: Muscarinic acetylcholine receptor M1 (Homo sapiens) (UniProt P11229); assay: Cholinergic receptor muscarinic 1 (CHRM1) small molecule agonists, cell-based qHTS assay (AID 1963589); also: nearly all actives have a fitted effect of over 35% in size
# Outline: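 Agonist-mode calcium-flux screen: compounds at 15 concentrations, three independent runs, were pin-transferred onto dye-loaded human CHRM1-CHO cells. Fluorescence was then recorded kinetically every second over minutes.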
# [13] = cAMP Responsive Elements (CRE) small molecule agonists, cell-based qHTS assay (AID 1963590)
# Outline: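 Agonist mode: compound added to CRE-bla HEK 293T cells (2,000/well, 18 h after plating) for 3 h at 37 C/5% CO2. Reporter activity detected via FRET beta-lactamase substrate, 2 h room-temperature loading.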
# [14] = cAMP Responsive Elements (CRE) small molecule antagonists, cell-based qHTS assay (AID 1963591; active = well fitted inhibition curve with a large enough effect in the signal ratio in the repeat runs, not every such curve was filed as active; the % refers to the signal ratio)
# Outline: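 Antagonist mode: compounds are added alongside the adenylyl cyclase activator NKH477 (0.25 uM final) to CRE-bla HEK293T cells for 3 h. LiveBLAzer FRET substrate, 2 h at room temperature, reports bla expression.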
# [15] = biological target: Beta-2 adrenergic receptor (Homo sapiens) (UniProt P07550); assay: Adrenergic beta2 receptor (ADRB2) small molecule antagonists, cell-based qHTS assay (AID 1963592); also: series mostly up to about 92 µM; nearly all actives have a fitted effect of over 50% in size
# Sequence of Beta-2 adrenergic receptor (Homo sapiens) (P07550 whole entry, looked up): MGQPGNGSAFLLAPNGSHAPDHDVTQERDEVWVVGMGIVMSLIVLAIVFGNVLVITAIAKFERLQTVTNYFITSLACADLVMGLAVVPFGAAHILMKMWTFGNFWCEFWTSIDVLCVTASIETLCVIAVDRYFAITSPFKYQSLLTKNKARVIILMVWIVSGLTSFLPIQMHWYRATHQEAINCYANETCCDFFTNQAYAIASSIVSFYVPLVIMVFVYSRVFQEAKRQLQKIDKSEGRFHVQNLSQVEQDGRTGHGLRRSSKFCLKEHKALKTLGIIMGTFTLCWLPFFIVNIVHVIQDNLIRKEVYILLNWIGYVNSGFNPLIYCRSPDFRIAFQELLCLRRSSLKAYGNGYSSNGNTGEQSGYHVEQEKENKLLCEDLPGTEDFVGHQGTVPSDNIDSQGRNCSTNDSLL
# Outline: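 Assay format: CHO-ADRB2 cells, 18-20hr seeding at 37C/5% CO2, then compound plus 1nM isoproterenol agonist mix for 0.5hr RT. Homogeneous time-resolved fluorescence cAMP detection after 1hr, expressed as 665/615 nm ratio.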
# [16] = biological target: D(2) dopamine receptor (Homo sapiens) (UniProt P14416); assay: Dopamine D2 receptor (DRD2) small molecule agonists, cell-based qHTS assay (AID 1963594); also: nearly all actives have a fitted effect of over 35% in size
# Sequence of D(2) dopamine receptor (Homo sapiens) (P14416 whole entry, looked up): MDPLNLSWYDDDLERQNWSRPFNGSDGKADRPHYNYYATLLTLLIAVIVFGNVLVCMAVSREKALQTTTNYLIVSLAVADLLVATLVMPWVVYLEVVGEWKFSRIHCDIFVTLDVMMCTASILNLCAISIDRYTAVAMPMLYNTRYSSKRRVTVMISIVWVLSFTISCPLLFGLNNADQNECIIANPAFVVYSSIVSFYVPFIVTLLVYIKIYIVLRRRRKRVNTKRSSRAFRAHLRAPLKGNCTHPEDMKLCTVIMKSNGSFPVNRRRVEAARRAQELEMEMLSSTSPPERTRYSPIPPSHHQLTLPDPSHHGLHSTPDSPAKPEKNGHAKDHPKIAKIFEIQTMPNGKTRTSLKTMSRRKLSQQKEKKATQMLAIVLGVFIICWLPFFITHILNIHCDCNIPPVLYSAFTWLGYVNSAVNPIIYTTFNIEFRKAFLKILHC
# Outline: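 cAMP accumulation in DRD2-HEK293 cells measured by HTRF after 1 h detection; compounds added 10 min before NKH477 (200nM […]) forskolin-analogue stimulation, 30 min at room temperature, with Ro20-1724 present at 0.1 mM final.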
# [17] = biological target: D(2) dopamine receptor (Homo sapiens) (UniProt P14416); assay: Dopamine D2 receptor (DRD2) small molecule antagonists, cell-based qHTS assay (AID 1963595; active = well fitted inhibition curve with a large enough effect in the signal ratio in the repeat runs, with a control signal flat; the % refers to the signal ratio)
# Outline: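 HEK293 cells stably expressing DRD2, preincubated with 0.1 mM Ro20-1724 and compounds 10 min, were stimulated with 200 nM NKH477 plus 12 nM quinpirole for 30 min at room temperature; cAMP measured by HTRF (665/620 nm).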
# [18] = biological target: 5-hydroxytryptamine receptor 2A (Homo sapiens) (UniProt P28223); assay: 5-hydroxytryptamine receptor 2A (HTR2A) small molecule antagonists, cell-based qHTS assay (AID 1963586); also: nearly all actives have a fitted effect of over 45% in size
# Sequence of 5-hydroxytryptamine receptor 2A (Homo sapiens) (P28223 whole entry, looked up): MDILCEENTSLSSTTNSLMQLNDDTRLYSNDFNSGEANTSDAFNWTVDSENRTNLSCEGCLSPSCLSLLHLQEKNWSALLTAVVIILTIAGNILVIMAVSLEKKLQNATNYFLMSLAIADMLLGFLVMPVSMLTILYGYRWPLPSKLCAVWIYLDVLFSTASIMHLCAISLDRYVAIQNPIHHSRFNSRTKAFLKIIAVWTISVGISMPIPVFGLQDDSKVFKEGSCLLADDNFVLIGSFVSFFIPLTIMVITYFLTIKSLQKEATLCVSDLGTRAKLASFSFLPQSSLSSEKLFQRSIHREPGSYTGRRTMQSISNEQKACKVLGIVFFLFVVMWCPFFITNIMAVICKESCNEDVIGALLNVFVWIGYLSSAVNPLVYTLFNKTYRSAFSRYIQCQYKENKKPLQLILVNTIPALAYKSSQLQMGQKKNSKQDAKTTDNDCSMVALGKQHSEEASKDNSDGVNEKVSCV
# Outline: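 CHO cells stably expressing human HTR2A were plated for 18 h at 37 C, then loaded with calcium dye for 1 h. Compounds were preincubated 5 min at room temperature before DOI (4 nM solution) was added. Kinetic fluorescence was read for 3 min.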
# [19] = biological target: 5-hydroxytryptamine receptor 2A (Homo sapiens) (UniProt P28223); assay: 5-hydroxytryptamine receptor 2A (HTR2A) small molecule agonists, cell-based qHTS assay (AID 1963587); also: nearly all actives have a fitted effect of over 30% in size
# Outline: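 Kinetic calcium-flux fluorescence (2 min, 1 sec intervals) after compound addition in agonist mode. HTR2A-CHO cells were cultured 18 h, then dye-loaded 1 h at 37 C.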
compound,measurement,setting,value
CC(C)(C)C(=O)O,Potency,[1],inactive
same,Potency,[2],inactive
same,outcome,[3],inactive
same,outcome,[4],inactive
same,Potency,[5],inactive
same,Potency,[6],inactive
same,Potency,[7],inactive
same,Potency,[8],inactive
same,Potency,[9],inactive
same,Potency,[10],inactive
same,Potency,[11],inactive
same,Potency,[12],inactive
same,Potency,[13],inactive
same,Potency,[14],inactive
same,Potency,[15],inactive
same,Potency,[16],inactive
same,Potency,[17],inactive
NS(=O)(=O)c1cc(C2(O)NC(=O)c3ccccc32)ccc1Cl (configuration not stated),Potency,[1],inactive
same,Potency,[2],inactive
same,outcome,[3],inactive
same,outcome,[4],inactive
same,Potency,[5],inactive
same,Potency,[6],inactive
same,Potency,[7],inactive
same,Potency,[8],inactive
same,Potency,[9],inactive
same,Potency,[10],inactive
same,Potency,[13],inactive
same,Potency,[15],inactive
same,Potency,[16],inactive
same,Potency,[17],inactive
Cc1ccc(C=O)s1,Potency,[1],inactive
same,Potency,[2],68.6 µM (active)
same,outcome,[3],inactive
same,outcome,[4],inactive
same,Potency,[5],inactive
same,Potency,[6],inactive
same,Potency,[7],40.8 µM (active)
same,Potency,[9],inactive
same,Potency,[10],inactive
same,Potency,[18],inactive
same,Potency,[11],inactive
same,Potency,[12],inactive
same,Potency,[13],inactive
same,Potency,[14],inactive
same,Potency,[15],inactive
same,Potency,[16],inactive
same,Potency,[17],inactive
CCCCCCCCCCCCS(=O)(=O)Cl,"activity change, negative = cytotoxicity",[1],-5.52% [at 19 µM]
same,"activity, positive = activation",[2],-14% [at 19 µM]
same,activation,[3],0.356% [at 15.8 µM]
same,activation,[4],-1.76% [at 11.8 µM]
same,activation,[5],0.955% [at 13.5 µM]
same,activation,[6],-3.11% [at 13.6 µM]
same,"activity change, negative = cytotoxicity",[7],0.65% [at 13.5 µM]
same,"activity change, negative = cytotoxicity",[9],-1.69% [at 13.5 µM]
same,activation,[10],-3.88% [at 13.5 µM]
same,"activity, negative = inhibition",[18],6.87% [at 12.7 µM]
same,activation,[19],18.9% [at 15.9 µM]
same,activation,[12],0.179% [at 15.8 µM]
same,"activity change, negative = inhibition",[14],-6.5% [at 18.9 µM]
same,"activity change, negative = inhibition",[15],-6.85% [at 19 µM]
same,activation,[16],0.808% [at 19 µM]
CCC(C)COC(=O)CC(C)C (configuration not stated),Potency,[1],inactive
same,Potency,[2],inactive
same,outcome,[3],inactive
same,outcome,[4],inactive
same,Potency,[5],inactive
same,Potency,[6],inactive
same,Potency,[7],inactive
same,Potency,[8],inactive
same,Potency,[9],inactive
same,Potency,[18],inactive
same,Potency,[19],inactive
same,Potency,[11],inactive
same,Potency,[12],inactive
same,Potency,[15],inactive
same,Potency,[16],inactive
Cc1ccc(S(=O)(=O)NC(=O)NN2CC3CCCC3C2)cc1 (configuration not stated),Potency,[1],inactive
same,Potency,[2],inactive
same,outcome,[3],inactive
same,outcome,[4],inactive
same,Potency,[5],inactive
same,Potency,[6],inactive
same,Potency,[7],inactive
same,Potency,[8],inactive
same,Potency,[9],inactive
same,Potency,[10],inactive
same,Potency,[13],inactive
same,Potency,[14],inactive
same,Potency,[15],inactive
same,Potency,[16],inactive
same,Potency,[17],inactive
CCC(C(=O)O)c1ccc(N2Cc3ccccc3C2=O)cc1 (configuration not stated),Potency,[1],inactive
same,Potency,[2],inactive
same,outcome,[3],inactive
same,outcome,[4],inactive
same,Potency,[5],inactive
same,Potency,[6],inactive
same,Potency,[7],inactive
same,Potency,[8],inactive
same,Potency,[9],inactive
same,Potency,[18],inactive
same,Potency,[19],inactive
same,Potency,[11],inactive
same,Potency,[12],inactive
same,Potency,[15],inactive
same,Potency,[16],inactive
same,Potency,[17],inactive
O=C(CN1CCN(Cc2ccc3c(c2)OCO3)CC1)N1c2ccccc2Sc2ccccc21,Potency,[1],inactive
same,Potency,[2],inactive
same,outcome,[3],inactive
same,outcome,[4],inactive
same,Potency,[5],inactive
same,Potency,[6],inactive
same,Potency,[7],inactive
same,Potency,[8],inactive
same,Potency,[9],inactive
same,Potency,[18],inactive
same,Potency,[19],inactive
same,Potency,[11],inactive
same,Potency,[12],inactive
same,Potency,[13],inactive
same,Potency,[14],inactive
same,Potency,[15],inactive
same,Potency,[16],inactive
same,Potency,[17],inactive
